We go through 14 compounds from PubChem BioAssay (NCATS).

Records with an inconclusive call do not appear. The source made the active and inactive calls. Unless noted, calls come from the whole dose curve; as a rule, active = well fitted curve in the direction sought with a large enough effect; inconclusive = small, poorly fitted or top-dose-only effect, or another doubt; inactive = no such curve, though single readings can be large; an effect the other way counts as inactive or inconclusive.

Assay [1] in a line: Confirmation and Secondary Assay for Modulators of Hemoglobin Beta Chain Splicing at IVS2 654 locus (AID 910).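 Note: per-well total GFP intensity by laser scanning cytometry after 2-day treatment.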 As to conditions: HeLa EGFP-654 splicing reporter, GFP fluorescence, 48 h; series mostly up to 46.1 µM. In a few lines:
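HeLa cells stably carrying EGFP interrupted by mutant beta-globin IVS2-654 intron (CMV-driven) were treated with compound for 2 days at 37C; corrected splicing was scored as total peak GFP intensity per well (488 nm excitation, 500-520 nm emission).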

A short description of assay [2]: Confirmation and Secondary Assay for Modulators of Hemoglobin Beta Chain Splicing at IVS2 705 locus (AID 930).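 Note: HeLa cells stably expressing the EGFP-705 splicing reporter; GFP fluorescence per well restored by corrected splicing of the IVS2-705 intron in EGFP.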 Particulars: HeLa EGFP-705 splicing reporter, GFP fluorescence, 48 h; series mostly up to 46.1 µM. In a few lines:
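Fluorescence gain (488 nm laser, 500-520 nm PMT) reflects restored correct splicing of a mutant IVS2-705 intron inside EGFP in stably transfected HeLa cells after 2-day compound treatment.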

Assay [3] deals with Zika virus NS2B-NS3 protease (linked). The assay is described as follows: 384 well plate NINDS AMC confirmatory qHTS for Zika virus inhibitors (AID 1347163). Note: nearly all actives have a fitted effect of over 50% in size. Note: potency is the fitted concentration of half-maximal effect. As to conditions: Recombinant NS2B-NS3 protease, Ac-VKTGKR-AMC fluorescence; series mostly up to 100 µM. The essentials:
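Fluorescence at 355/460 nm was read after 25 minutes of cleavage of 30 microM Ac-VKTGKR-AMC at room temperature, in the dark. Before substrate addition, compounds (up to 1 mM final) sat ~15 minutes with 5, 30 or 60 nM linked protease. Signals were normalized to no-enzyme and no-inhibitor wells.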

The target in assay [4] is Cytochrome P450 2C19 (Homo sapiens) (UniProt P33261). As to the kind of experiment: qHTS Assay for Inhibitors and Substrates of Cytochrome P450 2C19 (AID 899). Note: nearly all actives have a fitted effect of over 60% in size. Note: potency is the fitted concentration of half-maximal effect. As to conditions: recombinant CYP2C19, luciferin-H EGE luminescence; series mostly up to 57.1 µM. In a few lines: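 In 50mM KPO4, the reaction held 5nM enzyme and KM-level (10uM) Luciferin-H EGE; it ran 60 min at 37C after NADPH regeneration and a 10 min compound preincubation. Luminescence values were scaled to 57uM ketoconazole as complete inhibition.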

Assay [5] is described as follows: Primary qHTS for small molecule stabilizers of the endoplasmic reticulum resident proteome: Secreted ER Calcium Modulated Protein (SERCaMP) assay (AID 1508630). Particulars: SH-SY5Y GLuc-SERCaMP (Gaussia luciferase released on ER calcium loss) secretion, thapsigargin, luminescence; series mostly up to 38.4 µM. In a few lines: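 The SH-SY5Y reporter protocol was run at 3 concentrations up to 38.3 uM (primary) or 11 concentrations (follow-up): 16 h compound, 100 nM thapsigargin for 4 h, then extracellular luciferase luminescence.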

Assay [6] can be described thus: Confirmatory qHTS for VERO E6 Cytotoxicity Assay: Counterscreen for SARS-CoV-2 CPE Assay (AID 1508605; calls by dose curve; note: nearly all actives have a fitted effect of over 60% in size; note: potency is the fitted concentration of half-maximal effect). As to conditions: cell viability luminescence; series mostly up to 20 µM.
Assay [7] concerns the target Cytochrome P450 2D6 (Homo sapiens) (UniProt P10635). As to the kind of experiment: Cytochrome P450 family 2 subfamily D member 6 (CYP2D6) small molecule antagonists: luciferase biochemical (cell-free) qHTS assay (AID 1645840; active = well fitted curve in the direction sought with a large enough effect in the repeat runs; an effect the other way counts as inactive or inconclusive; note: nearly all actives have a fitted effect of over 55% in size). As to conditions: P450-Glo CYP2D6 enzyme, luciferin luminescence, 1 h; series mostly up to 57.4 µM. The essentials: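 P450-Glo CYP2D6 system: proluciferin substrate converted by enzyme to luciferin, read by luminescence proportional to activity. Enzyme-substrate mix with compound 10 min at room temperature, then NADPH regeneration 1 h before detection reagent.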

The target in assay [8] is Cytochrome P450 2C9 (Homo sapiens) (UniProt P11712). As to the kind of experiment: Cytochrome P450 family 2 subfamily C member 9 (CYP2C9) small molecule antagonists: luciferase biochemical (cell-free) qHTS assay (AID 1645842; active = well fitted curve in the direction sought with a large enough effect in the repeat runs; an effect the other way counts as inactive or inconclusive; note: nearly all actives have a fitted effect of over 55% in size). As to conditions: P450-Glo CYP2C9 enzyme assay, luciferin luminescence; series mostly up to 57.4 µM. In a few lines: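 P450-Glo CYP2C9 system: proluciferin substrate with enzyme in mix containing 0.4% BSA, 10 min at room temperature, then NADPH regeneration solution added and incubated 1 h at 37C. Detection reagent stopped reaction; luminescence read after 20 min as RLU.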

Assay [9] can be described thus: Viability counterscreen for antagonist of constitutive androstane receptor (CAR) against the NCATS DSHEA and TCM libraries (AID 1794837).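 Note: compound exposure lasted 24 h before viability reading.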 As to conditions: CAR reporter cell line viability counterscreen, qHTS; series mostly up to 40 µM. The essentials: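 HepG2-CYP2B6-hCAR cells, 2,500/well, were exposed 24 hr at 37C to substances together with 48 uM CITCO (final). Viability was read as CellTiter-Fluor fluorescence (Ex/Em 405/540 nm) after 1 hr.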

Assay [10] in a line: Viability counterscreen for agonist of constitutive androstane receptor (CAR) against the NCATS DSHEA and TCM libraries (AID 1794838). As to conditions: HepG2 cell viability counterscreen, CAR agonist assay; series mostly up to 40 µM. In a few lines:
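HepG2-CYP2B6-hCAR cells (2,500/well) treated 24 h at 37C with compounds plus 0.75 uM PK11195; viability read by CellTiter-Fluor fluorescence, Ex/Em 405/540 nm.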

In assay [11] the target is Nuclear receptor subfamily 1 group I member 3 (Homo sapiens) (UniProt Q14994). The assay is described as follows: Primary qHTS for agonist of constitutive androstane receptor (CAR) against the NCATS DSHEA and TCM libraries (AID 1794839). Note: potency is the fitted concentration of half-maximal effect. Particulars: CAR agonist reporter cells, qHTS luminescence; Potency: CAR antagonist co-added at 0.75 µM unless noted; series mostly up to 40 µM. The essentials: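 HepG2-CYP2B6-hCAR cells, 2,500/well, attached 5 h, then dosed with 0.75 µM PK11195 (final) for 24 h at 37 °C. Luciferase luminescence read (ONE-Glo); CellTiter-Fluor viability (Ex/Em 405/540 nm) in same wells; CITCO positive control.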

Assay [12] is described as follows: HepG2 viability counterscreen (readout 2: ATP content) against the NCATS DSHEA and TCM libraries (AID 1794840). Particulars: ATP content luminescence; series mostly up to 27.3 µM. The essentials:
(§1)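 HepG2 cells, 1,000/well, attached ~4 h, then exposed ~24 h at 37C to substances. Protease activity read by fluorescence of 25 uM GF-AFC (Ex/Em 380/510 nm) after 30 min; ATP then by CellTiter-Glo luminescence.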

Assay [13] in a line: HepG2 viability counterscreen (readout 1: protease activity) against the NCATS DSHEA and TCM libraries (AID 1794841).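 Note: cells exposed to compounds for about 24 h before the protease read.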 As to conditions: qHTS concentration series; series mostly up to 27.3 µM. In a few lines:
as §1

For the next assay, the system named is CP191. The assay is described as follows: qHTS profiling for inhibitors of Plasmodium falciparum proliferation (AID 504749). Note: nearly all actives have a fitted effect of over 60% in size. Note: potency is the fitted concentration of half-maximal effect. As to conditions: P. falciparum in erythrocytes, SYBR Green DNA, 72 h; series mostly up to 28.7 µM. The essentials:
(§2)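 Quantitative HTS: compounds pinned into medium, infected erythrocytes added (0.3% parasitemia, 2.5% hematocrit), 72 h culture at 37 C under 5% CO2. Saponin/Triton lysis with SYBR Green I, overnight RT, then fluorescence read.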

In a further assay the test system is CP260. The description is as above. As to conditions: P. falciparum in erythrocytes, SYBR Green DNA, 72 h; series mostly up to 28.7 µM. In a few lines: as §2
The subject of another assay is CP291. The assay is described as above. As to conditions: P. falciparum in erythrocytes, SYBR Green DNA, 72 h; series mostly up to 28.7 µM. The essentials:
as §2

A further assay deals with CP335. The description is as above. Particulars: P. falciparum in erythrocytes, SYBR Green DNA, 72 h; series mostly up to 12.8 µM. In a few lines: as §2
The next assay concerns ICS. Described as above. Particulars: P. falciparum in erythrocytes, SYBR Green DNA, 72 h; series mostly up to 28.7 µM. The essentials:
as §2

The nature of assay [14]: S16 Schwann cell PMP22 intronic element firefly luciferase assay (AID 624032). Note: nearly all actives have a fitted effect of over 30% in size. Particulars: S16 rat Schwann cells, PMP22 element FLuc, 24 h; series mostly up to 57.5 µM. In a few lines: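 Rat S16 Schwann cells stably carrying a PMP22 intronic element-driven Fluc reporter were seeded overnight, then exposed to compounds for 24 h at 37 °C. Luminescence was normalized to PTC124 (positive control) and DMSO (0% activity).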

A further assay relates to 7G8. The assay is described as follows: qHTS profiling for inhibitors of Plasmodium falciparum proliferation (AID 504749). Note: nearly all actives have a fitted effect of over 60% in size. Note: potency is the fitted concentration of half-maximal effect. As to conditions: P. falciparum in erythrocytes, SYBR Green DNA, 72 h; series mostly up to 12.8 µM. In a few lines: as §2

Chain of Cytochrome P450 2D6 (Homo sapiens) (P10635 whole entry, looked up): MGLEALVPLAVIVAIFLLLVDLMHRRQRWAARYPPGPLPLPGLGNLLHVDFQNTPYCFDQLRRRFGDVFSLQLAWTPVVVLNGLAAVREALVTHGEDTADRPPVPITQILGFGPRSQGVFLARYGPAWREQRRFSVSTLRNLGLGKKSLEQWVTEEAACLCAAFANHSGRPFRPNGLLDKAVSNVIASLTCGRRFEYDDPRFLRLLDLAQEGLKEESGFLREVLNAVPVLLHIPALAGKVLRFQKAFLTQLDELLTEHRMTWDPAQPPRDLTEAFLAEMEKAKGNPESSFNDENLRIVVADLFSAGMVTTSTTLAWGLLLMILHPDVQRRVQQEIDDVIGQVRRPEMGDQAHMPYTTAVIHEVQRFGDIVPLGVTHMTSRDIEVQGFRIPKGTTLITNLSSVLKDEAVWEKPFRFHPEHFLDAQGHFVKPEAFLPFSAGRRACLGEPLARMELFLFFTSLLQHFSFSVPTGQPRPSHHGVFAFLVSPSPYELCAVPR
Chain of Nuclear receptor subfamily 1 group I member 3 (Homo sapiens) (Q14994 whole entry, looked up): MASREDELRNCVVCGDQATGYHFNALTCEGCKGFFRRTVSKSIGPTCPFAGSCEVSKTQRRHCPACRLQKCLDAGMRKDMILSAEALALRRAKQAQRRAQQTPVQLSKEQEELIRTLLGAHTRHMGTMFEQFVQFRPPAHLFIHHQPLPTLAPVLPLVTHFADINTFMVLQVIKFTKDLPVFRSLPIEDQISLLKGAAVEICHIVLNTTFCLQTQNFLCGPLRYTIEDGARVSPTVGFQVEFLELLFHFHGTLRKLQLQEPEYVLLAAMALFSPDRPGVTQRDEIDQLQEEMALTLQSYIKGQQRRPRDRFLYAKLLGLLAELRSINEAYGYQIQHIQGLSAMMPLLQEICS
Chain of Cytochrome P450 2C19 (Homo sapiens) (P33261 whole entry, looked up): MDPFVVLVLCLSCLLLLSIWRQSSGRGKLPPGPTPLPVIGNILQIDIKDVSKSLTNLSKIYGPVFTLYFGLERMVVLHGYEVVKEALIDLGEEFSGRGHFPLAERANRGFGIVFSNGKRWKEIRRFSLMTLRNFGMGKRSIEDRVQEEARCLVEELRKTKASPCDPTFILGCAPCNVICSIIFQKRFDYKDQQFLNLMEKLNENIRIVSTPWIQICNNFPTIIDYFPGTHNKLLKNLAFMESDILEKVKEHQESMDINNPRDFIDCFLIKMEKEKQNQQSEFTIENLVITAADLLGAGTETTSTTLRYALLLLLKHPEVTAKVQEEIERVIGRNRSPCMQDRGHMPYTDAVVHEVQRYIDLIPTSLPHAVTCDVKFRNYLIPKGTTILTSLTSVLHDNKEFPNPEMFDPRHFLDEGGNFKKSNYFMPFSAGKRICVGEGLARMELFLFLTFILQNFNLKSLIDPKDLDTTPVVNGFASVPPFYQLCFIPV
Chain of Cytochrome P450 2C9 (Homo sapiens) (P11712 whole entry, looked up): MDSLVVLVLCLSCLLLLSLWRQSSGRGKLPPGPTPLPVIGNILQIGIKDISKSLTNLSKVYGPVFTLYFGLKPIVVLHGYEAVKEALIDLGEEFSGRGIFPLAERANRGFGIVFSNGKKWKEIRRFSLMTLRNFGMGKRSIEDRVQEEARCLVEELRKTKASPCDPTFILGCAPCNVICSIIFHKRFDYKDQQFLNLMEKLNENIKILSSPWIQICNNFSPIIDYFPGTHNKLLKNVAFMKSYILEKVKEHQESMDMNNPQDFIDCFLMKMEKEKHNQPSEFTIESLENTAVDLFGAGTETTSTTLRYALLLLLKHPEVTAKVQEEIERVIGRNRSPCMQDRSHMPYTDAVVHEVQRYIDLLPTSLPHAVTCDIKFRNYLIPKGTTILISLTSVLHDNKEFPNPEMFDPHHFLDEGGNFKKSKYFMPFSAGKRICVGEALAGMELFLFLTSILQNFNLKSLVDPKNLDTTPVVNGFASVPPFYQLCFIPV

For the compound `CN(C)C1C(=O)C(C(N)=O)=C(O)[C@@]2(O)C(=O)C3=C(O)c4c(O)ccc(Cl)c4[C@](C)(O)C3CC12` (some centres not stated), the Potency result in assay [1] and in assay [2] was “inactive” in each case. The Potency in assay [3] is 282 µM (active).
For the compound `CN(C)[C@@H]1C(=O)C(C(N)=O)=C(O)[C@]2(O)C(=O)C3=C(O)c4c(O)cccc4[C@@](C)(O)[C@@H]3C[C@@H]12`, the Potency entry in assay [4] and in [3] was “inactive” throughout.
Regarding `CCC1/C=C/C=CCC(C)C(O)[C@@](C)(O)C(=O)C(C)C(O)C(C)C(=O)C(C)C(O)C(C)C=CC(=O)O[C@H]2C(C)C(CC1)O[C@]1(CCC(C)C(CC(C)O)O1)C2C` (some centres not stated), the Potency entry in [1] and in assay [2] was “inactive” each time.
Consider `O=C1/C(=C\c2ccccc2)C[C@@]2(O)[C@H]3Cc4ccc(O)c5c4[C@@]2(CCN3CC2CC2)[C@H]1O5`, for which the outcome in assay [5] was inactive.
As for `COC(=O)[C@@]12OC[C@]34[C@H]([C@@H](O)[C@@H]1O)[C@@]1(C)CC(=O)C(O)=C(C)[C@@H]1C[C@H]3OC(=O)[C@H](OC(=O)/C=C(\C)C(C)C)[C@@H]24`, the Potency in assay [6] was 127 nM (active).
For `C[C@@H](C1CC[C@@]2(O)C3=CC(=O)[C@@H]4C[C@@H](O)[C@@H](O)C[C@]4(C)[C@H]3CC[C@]12C)[C@H](O)CCC(C)(C)O` (some centres not stated), the Potency result in assay [7] and in [8] was “inactive” in each case.
Take `N#CC(O[C@@H]1O[C@H](CO[C@@H]2O[C@H](CO)[C@@H](O)[C@H](O)[C@H]2O)[C@@H](O)[C@H](O)[C@H]1O)c1ccccc1` (some centres not stated): the Potency entry in [7], in assay [8] and in [11] was “inactive” in each case. The result in assay [9], in assay [10], in assay [12] and in assay [13] was inactive.
For `CCCCCCC(C)(C)c1cc(O)c2c(c1)OC(C)(C)C1CC=C(CO)C[C@H]21` (some centres not stated), the Potency result in [6] is “inactive”.
Turning to `C=C(C)[C@@H]1CCC(C)=C[C@H]1c1c(O)cc(CCCCC)cc1O`, the compound was classed as inactive in assay [9], in assay [10], in [12] and in assay [13]. In [11], the Potency was 31.6 µM [setting not given] (active).
For `CC[C@@H](CO)NC(=O)[C@H]1C=C2c3cccc4c3c(cn4C)C[C@H]2N(C)C1`, the Potency in [4] is 126 nM (active). Also, the result in assay [5] was inactive.
As for `Oc1ccc2c3c1O[C@H]1[C@@H](O)CC[C@@]4(O)C(C2)N(CC2CCC2)CCC314` (some centres not stated), the Potency result in the assay with CP191, in the assay with CP260, in the assay with CP291, in the assay with CP335 and with ICS was “inactive” in each case.
Turning to `CCCC[N+]1(C)C2CC(OC(=O)C(CO)c3ccccc3)CC1C1OC12` (configuration not stated), the Potency entry (in assay [14]; in the assay with 7G8; in the assay on CP191; in the assay on CP260; in the assay with CP291; in the assay on CP335) was “inactive” in each case. Also, in the assay with ICS, the Potency entry was “inactive”.
On to `CCN(CC)C(=O)N[C@@H]1C[C@@H]2c3cccc4[nH]cc(c34)C[C@H]2N(C)C1`, for which, in [14], the Potency result was “inactive”. The Potency in the assay on 7G8 is 4.47 µM (active).
Consider `CC(C)(O)C1C2OC(=O)C1[C@]1(O)C[C@H]3O[C@]34C(=O)O[C@H]2[C@]14C` (some centres not stated) (tested in a mixture with another compound), for which the Potency result (in assay [14]; in the assay with 7G8; in the assay on CP191; with CP260; with CP291; in the assay with CP335) was “inactive” each time. The Potency entry in the assay on ICS was “inactive”.
